From the supplement of paper PMC10941209 come the findings set out here.

Unmarked numbers belong to inactive results.

This test deals with Toxoplasma gondii RH 2F1 tachyzoites (intracellular in HFF). In words: parasite survival relative to DMSO control; higher = less antiparasitic activity, active = 20 or less. The note with it: 1 µM; 72 h. Here is the method: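 Primary single-dose screen of the MMV Pandemic Response Box at 1 uM against T. gondii RH-2F1 (beta-galactosidase) tachyzoites in HFF cells, 72 h at 37 C. Parasite growth read by CPRG absorbance at 570 nm and normalised to DMSO-treated infected controls (% survival); pyrimethamine was the reference drug. The paper calls at least 80% inhibition a hit.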
In the case of `CC(C)(C)c1ccc(Oc2ccc(N)cc2)cc1`, the parasite survival was 81.4%.
For the compound `O=C(Nc1ccc(Cl)c(C(F)(F)F)c1)C(CCCl)C(=O)Nc1ccc(Cl)c(C(F)(F)F)c1`, the parasite survival is 15.6% (active).
The same measure for `CCC(C)NCC(O)Cn1c2ccc(Cl)cc2c2cc(Cl)ccc21` (stereo not given): 26.8%.
For `CC(C)N(c1cc(-c2ccccc2)sc1C(=O)O)C(=O)[C@H]1CC[C@H](C)CC1` the value was 65%; for `CCCCSc1nc(N)c2[nH]c(=O)c(=O)n(Cc3ccccc3)c2n1`, 26.1%; for `NC(=O)c1ccc(I)c([N+](=O)[O-])c1`, 59.1%.
The same measure for `Cc1cc(O)c2c(c1)C(=O)c1c(I)c(O)c(I)c(O)c1C2=O`: 47%; for `CCc1cc(O)c(Oc2cccnc2N)cc1F`: 44.6%.
Regarding `C[C@H]1[C@@H](c2cccc(C(F)(F)F)c2)OC(=O)N1C(=O)NCc1cncc2ccccc12`, the parasite survival is 40.6%.
For `COc1ccc(CNC(=O)C(NS(=O)(=O)c2ccc3nc(C)sc3c2)C(C)C)cc1` (stereo not given) the value was 56.4%; for `O=C(Nc1nnc(-c2ccccc2)o1)c1ccc(F)cc1`, 52.8%.
The same measure for `COC(=O)Nc1nc2cc([S+]([O-])c3ccccc3)ccc2[nH]1` (stereo not given): 59.2%; for `c1ccc(-c2nnc3c4ccccc4c(N4CCNCC4)nn23)cc1`: 11.3% (active).
For `Nc1ccc2oc(=O)ccc2c1I` the value was 80.5%; for `CC1=C(/C=C/C(C)=C/C=C/C(C)=C/C(=O)Nc2ccc(O)cc2)C(C)(C)CCC1`, 35.7%.
Turning to `CN(C)[C@@H]1C(=O)C(C(N)=O)=C(O)[C@@]2(O)C(=O)C3=C(O)c4c(O)c(NC(=O)CN5CCCC5)cc(F)c4C[C@H]3C[C@@H]12`, the parasite survival is 34.5%.
The same measure for `CC(C)Oc1ccc(-n2cnc3cc(/C=C\c4ccc(C(C)(C)O)cc4)ccc32)cc1`: 31.7%; for `CC(C)CCN1C(=O)C(C2=NS(=O)(=O)c3cc(NS(C)(=O)=O)ccc3N2)=C(O)[C@@H]2[C@H]3CC[C@H](C3)[C@@H]21`: 72.3%; for `Cc1ccc(S(=O)(=O)Nc2cccc3cccnc23)cc1`: 4.22% (active).
For `CC(N)C12CC3CC(CC(C3)C1)C2` (stereo not given) the value was 78.3%.
Turning to `C[C@@H](NC(=O)c1ccccc1-c1ccccc1)B(O)O`, the parasite survival was 43.9%.
For `c1ccc(Cn2c(-c3ccccn3)nc3ccccc32)cc1` the value was 61.7%; for `Clc1ccc(Cn2c(CN3CCCC3)nc3ccccc32)cc1`, 42.2%.
As to `C=C[C@]1(C)C[C@@H](OC(=O)CS[C@@H]2C[C@H]3CC[C@@H](C2)N3C)[C@]2(C)[C@H](C)CC[C@]3(CCC(=O)[C@H]32)[C@@H](C)[C@@H]1O`, the parasite survival was 18.1% (active).
For `Cc1nc(Nc2ccc(F)cc2)nc(N2CCc3ccccc3C2C)c1C` (stereo not given) the value was 20.5%; for `C[C@H]1CC[C@]2(NC1)O[C@H]1C[C@H]3[C@@H]4CC[C@H]5C[C@@H](O)CC[C@]5(C)[C@H]4CC[C@]3(C)[C@H]1[C@@H]2C`, 41.1%.
For `O=C(NO)C1(CS(=O)(=O)c2ccc(Oc3ccc(Cl)cc3)cc2)CCOCC1` the value was 66%.
The same measure for `OC(Cn1cncn1)(Cn1cncn1)c1ccc(F)cc1F`: 46%.
On to `Nc1nc(-c2ccccc2)nc2c1ncn2[C@@H]1O[C@H](COS(=O)(=O)NC(=O)c2ccccc2O)[C@@H](O)[C@H]1O`, for which the parasite survival was 60.7%.
The same measure for `CCOc1noc2cc(OCCC3CCN(c4ccc(C)nn4)CC3)ccc12`: 45%.
For `CC(=O)N[C@H](C)C(=O)N[C@H](Cc1ccccc1)C(=O)O`, the parasite survival is 61.2%.
For `NNC(=O)c1ccncc1` the value was 63.2%; for `Cc1nc(N(C)C(=O)Cc2ccc(-c3ccccn3)cc2)sc1S(N)(=O)=O`, 72.8%; for `CC(C)=CCC/C(C)=C/CNCCNC1C2CC3CC(C2)CC1C3` (stereo not given), 8.85% (active).
For `CC[C@H](CO)Nc1nc(NCc2ccccc2)c2ncn(C(C)C)c2n1` the value was 87.1%.
The same measure for `O=S(=O)(Nc1ccc(O)cc1)c1cccc2cccnc12`: 64.4%; for `CC(=O)N1CCN(c2ccc(OCC3COC(Cn4ccnc4)(c4ccc(Cl)cc4Cl)O3)cc2)CC1` (stereo not given): 58.4%; for `CC[N+]1(C/C2=C/CCCCCC2)CCC(NC(=O)C2c3cc(Cl)ccc3Oc3ccc(Cl)cc32)CC1` (stereo not given): 59.8%.
On to `Cc1[nH]c2ccccc2c1CCNCc1ccc(/C=C/C(=O)NO)cc1`, for which the parasite survival is 4.12% (active).
The same measure for `O=C(c1nc2c(C(F)(F)F)cc(C3CC3)cn2c1Cl)N1CCN([C@H]2CC[C@H](O)CC2)C(=O)C1`: 21.1%.
